Inconclusive results are not listed. Activity calls are given as the source filed them. Calls follow the shape of the dose curve; as a rule, active = well fitted inhibition curve with a large enough effect; inconclusive = small, poorly fitted or top-dose-only effect; inactive = no such curve, though single readings can be large or run the other way.
Assay: Confirmatory qHTS for Identification of Small Molecule Inhibitors of Huntingtin Promoter Activity; also: nearly all actives have a fitted effect of over 65% in size
Settings: HEK293 HTT promoter firefly luciferase reporter, 24 h; series mostly up to 57.5 µM; activity change, negative = inhibition: at the top concentration
Source text: Assay Provider: Russell L. Margolis M.D.
Department Neurology, Johns Hopkins University School of Medicine, Baltimore, MD
Huntington's Disease (HD) is a neurodegenerative disorder caused by a CAG repeat expansion in exon 1 of huntingtin (HTT). While there are currently no disease-modifying treatments for HD, recent efforts have focused on development of nucleotide-based therapeutics to lower HTT expression. As an alternative to siRNA or oligonucleotide methods, we hypothesized that suppression of HTT expression might be accomplished by small molecules that either (1) directly decrease HTT expression by suppressing HTT promoter activity or (2) indirectly decrease HTT expression by increasing the promoter activity of HTT-AS, the gene antisense to HTT that appears to inhibit expression of HTT.
We developed and employed a high throughput screen for modifiers of HTT and HTT-AS promoter activity using luminescent reporter HEK293 cells; of the 52,041 compounds tested, we identified 898 replicable hits. We used a rigorous stepwise approach to assess compound toxicity and the capacity of the compounds to specifically lower huntingtin protein in 5 different cell lines, including HEK293 cells, HD lymphoblastoid cells, mouse primary neurons, HD iPSCs differentiated into cortical-like neurons, and HD hESCs. We found no compounds which were able to lower huntingtin without lowering cell viability in all assays, though the potential efficacy of a few compounds at non-toxic doses could not be excluded.
SEQUENCE No. (1, 2, 3, etc.); […] (e.g., Cells, Incubation, Reagent, etc.); VALUE and DESCRIPTION.
1; Reagent; 4 uL; 2,500 Hek293 luciferase reporter cells per wells
3; Compound; 23 nL; Control inhibitor / compound library
5; Reagent; 2.5 uL; Firefly Luc reagent; Dual-Glo Luciferase Reporter Assay System (Promega)
6; Time; 10 min; room temperature incubation
7; Detection; Luminescence; FLuc
NOTES (numbers refer to sequence above)
1; High-throughput screening, measuring luminescence from a Hek293 luciferase reporter, was performed in 1,536 well white-walled tissue-culture treated plates. 2,500 cells were plated in 4 uL of Opti-MEM per well using a Multidrop Combi Reagent Dispenser (ThermoFisher).
2; Assay plates were cultured for 24 hours.
3; Control inhibitor (PTC124; final concentration of 50 uM) and compound library (at final concentrations of 460 nM - 57.5 uM) were added to the assay plate using the Kalypsis Pintool Robotic System equipped with 1536 pinheads.
4; Cells were then incubated for 24 hours at 37C prior to luminescence measurements.
5; In all cases, luminescence was measured using the Dual-Glo Luciferase Reporter Assay System (Promega) following the manufacturer's instructions.
6; Room temperature incubation.
7; Luminescence signal was obtained using the PerkinElmer ViewLux plate reader. Results were normalized to vehicle control (0% activity) and zero RLU (-100% activity).
Potency is read from the fitted curve at half-maximal effect.

| SMILES | activity change, negative = inhibition | Potency |
| --- | --- | --- |
| Cc1ccc(S(=O)(=O)Nc2cccc(-c3ccc(N4CCCCC4)nn3)c2)s1 | -21.3% (inactive) | – |
| COc1ccc(NC(=O)Cn2nc(-c3ccncc3)ccc2=O)cc1Cl | 0.17% (inactive) | – |
| CCS(=O)(=O)c1oc(-c2ccc(F)cc2)nc1S(=O)(=O)c1ccc(Br)cc1 | 0.217% (inactive) | – |
| CCCS(=O)(=O)NCCc1sc2nc(-c3ccc(F)cc3)nn2c1C | -27.6% (inactive) | – |
| O=S(=O)(c1ccc(-c2csc(=Nc3ccc(OC(F)(F)Cl)cc3)n2CCCO)cc1)N1CCCC1 | – | 1.9 µM (active) |
| O=C(C=Cc1ccc(O)cc1)c1ccc(O)cc1O | 20% (inactive) | – |
| Cc1cc(SCC(=O)Nc2nsc(-c3ccc(C(C)(C)C)cc3)n2)nc2ccccc12 | 1.92% (inactive) | – |
| Cc1cccc(N2CCN(C(=O)c3ccc(NC(=O)c4nsc5ccccc45)cc3)CC2C)c1 (stereo not given) | -63.2% (inactive) | – |
| CCOC(=O)c1ccc(N2C(=O)c3[nH]nc(-c4ccccc4)c3C2c2cccs2)cc1 (stereo not given) | – | 13.5 µM (active) |
| COc1ccc(S(=O)(=O)c2cc3cc(C(C)(C)C)cc(O)c3oc2=O)cc1 | -18.7% (inactive) | – |
| COC(=O)C1=C(C)NC(C)=C(C(=O)OCC(C)=O)C1c1ccccc1[N+](=O)[O-] (stereo not given) | 7.3% (inactive) | – |
| Cc1cccc(C2C=C(c3ccc(F)cc3)Nc3nc4ccccc4n32)c1 (stereo not given) | 21.9% (inactive) | – |
| O=C(CCCCCCNC(=O)c1cnc(N(c2ccccc2)c2ccccc2)nc1)NO | 440% (inactive) | – |
| COc1cc2nc(N3CCCN(C)CC3)nc(NC3CCN(Cc4ccccc4)CC3)c2cc1OC | – | 26.9 µM (active) |
| CC(C)Oc1ccc(C(=O)N(Cc2ccco2)c2ccccn2)cc1 | 52.2% (inactive) | – |
| CC(C)c1ccc(Cc2cnc(NC(=O)c3ccc4c(c3)CC(c3ccccc3)OC4=O)s2)cc1 (stereo not given) | – | 3.79 µM (active) |
| COc1ccccc1N1CCN(S(=O)(=O)c2ccc(F)c(C(=O)Nc3ccc(Cl)cc3C(F)(F)F)c2)CC1 | -15.9% (inactive) | – |
| CO[C@H]1C=CC=C(C)C(=O)NC2=CC(=O)C(NCCN(C)C)=C(C[C@@H](C)C[C@H](OC)[C@@H](O)[C@@H](C)C=C(C)[C@@H]1OC(N)=O)C2=O | 10.9% (inactive) | – |
| CC(C)c1ccc(C2=CC(c3cccc(Cl)c3)n3c(nc4ccccc43)N2)cc1 (stereo not given) | -47.6% (inactive) | – |
| Cc1cc(C)c(NS(=O)(=O)c2ccc(-c3cnc(C4CC4)o3)cc2)c(C)c1 | – | 0.675 µM (active) |

| SMILES | activity change, negative = inhibition | Potency |
| --- | --- | --- |
| COc1cccc(CNC(=O)c2ccc3nc(N4CCCCC4)sc3c2)c1OC | -26.3% (inactive) | – |
| Cc1c(NS(C)(=O)=O)cccc1-c1nc2ccccc2s1 | -24.1% (inactive) | – |
| O=c1cc(-c2ccccc2)oc2cc(O)cc(O)c12 | -0.597% (inactive) | – |
| O=C(CCCCCCC(=O)Nc1ccccc1)NO | – | inactive |
| O=C1C2=C(Nc3ccccc3SC2c2ccc(C(F)(F)F)cc2)c2ccccc21 (stereo not given) | – | 19 µM (active) |
| Cc1ccccc1NC(=O)c1c(NC(=O)C(F)(F)F)sc2c1CCCCC2 | – | 0.849 µM (active) |
| NC(=O)Nc1cc(-c2ccc(CN3CCOCC3)cc2)sc1C(N)=O | 16.2% (inactive) | – |
| COc1ccc(-n2c(/C=C/c3cccc4ccccc34)nc3ccccc3c2=O)cc1Cl | -19.7% (inactive) | – |
| O=C(NCc1cccs1)c1ccc(Cn2c(SCc3ccc(F)cc3)nc3cccnc32)cc1 | -22.4% (inactive) | – |
| Cc1cc(Nc2sc(C(=O)c3ccc(F)cc3)c(N)c2C(=O)Nc2ccc(F)cc2)ccc1Cl | – | 1.69 µM (active) |
| Cn1c(NCCN(CCO)CCCc2ccc([N+](=O)[O-])cc2)cc(=O)n(C)c1=O | -2.78% (inactive) | – |
| COc1ccccc1NC(=O)CN1C(=O)C(C)(C)c2ccccc21 | -21.9% (inactive) | – |
| COc1ccc(S(=O)(=O)Nc2cc(-c3cn4ccc(C)cc4n3)ccc2C)cc1OC | -0.512% (inactive) | – |
| O=C(Cc1ccccc1)Nc1cccc(-c2cn3cccnc3n2)c1 | 42.3% (inactive) | – |
| COC(=O)c1c(C)oc2ccc(N(C(=O)c3ccncc3)S(=O)(=O)c3ccc(OC)cc3)cc12 | – | 3.79 µM (active) |
| Cc1ccc2nc(CSc3nnc(NC(=O)COc4ccccc4)s3)cc(=O)n2c1 | 1.77% (inactive) | – |
| CCOc1ccc(C(=O)N(Cc2cc(OC)c(OC)c(OC)c2)c2ccccn2)cc1 | -18.3% (inactive) | – |
| O=C(CSc1nccn1Cc1ccco1)Nc1cc(C(F)(F)F)ccc1Cl | -16% (inactive) | – |
| CC(C)OCc1cc(CN2CCN(c3cccc(C(F)(F)F)c3)CC2)c(O)c2ncccc12 | – | 9.53 µM (active) |
| CN(C)Cc1ccc(-c2nc3cccc4c3n2CCNC4=O)cc1 | -26.9% (inactive) | – |

From PubChem BioAssay AID1508621 (National Center for Advancing Translational Sciences (NCATS), 2021)
